In PubChem BioAssay (NCI):
Compounds without any hit were thinned out: in the full panel of roughly 79,000, 15% have a hit. Unmarked numbers belong to inactive results. The source made the active and inactive calls. Rule as the data show it: active = growth inhibition above about 70%; inactive = the rest.

How the values were obtained:
[1] = NCI Yeast Anticancer Drug Screen. Data for the rad50 strain (AID 155);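 also: 0% = growth of vehicle-only cultures of the same strain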; conditions: S. cerevisiae rad50 strain growth inhibition, active compounds read high
In short: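 A DNA repair-deficient yeast mutant serves as the test organism; compound-induced growth inhibition is calculated against vehicle-treated cells.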

[2] = NCI Yeast Anticancer Drug Screen. Data for the mec2-1 strain (AID 157); conditions: S. cerevisiae mec2-1 strain, active compounds read high
In short: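 Each compound was tested on mec2-1 yeast, a strain altered in DNA damage repair or cell cycle control. Growth inhibition is reported relative to vehicle.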

[3] = NCI Yeast Anticancer Drug Screen. Data for the sgs1 mgt1 strain (AID 161);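 also: 0% = growth of cultures given vehicle only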; conditions: S. cerevisiae sgs1 mgt1 strain, active compounds read high
In short: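 Mutant yeast exposed to compound; growth scored against vehicle-only wells.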

[4] = NCI Yeast Anticancer Drug Screen. Data for the cln2 rad14 strain (AID 165);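 also: 0% = growth equal to vehicle treated cultures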; conditions: S. cerevisiae cln2 rad14 strain, active compounds read high
In short: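 Test compounds were added to cln2 rad14 yeast cultures; inhibition of growth was then determined by comparison with vehicle treatment.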

[5] = NCI Yeast Anticancer Drug Screen. Data for the bub3 strain (AID 167); conditions: S. cerevisiae bub3 mutant strain, active compounds read high
In short: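 Inhibition values come from growth of compound-treated mutant yeast normalised to vehicle-treated controls.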

[6] = NCI Yeast Anticancer Drug Screen. Data for the mlh1 rad18 strain (AID 175); conditions: S. cerevisiae mlh1 rad18 strain growth inhibition, active compounds read high
In short: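 Inhibition values reflect reduced growth of mutant yeast versus vehicle-treated controls following compound exposure; the mutations affect DNA damage repair.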

[7] = at 5.0 µM (retest, dose inferred, filed as 0.5)
[8] = at 50.0 µM (retest, dose inferred, filed as 5.0)

SMILES	growth inhibition [1, 7]	growth inhibition [1, 8]	growth inhibition ([1]; at 50.0 µM)	growth inhibition [2, 7]	growth inhibition [2, 8]	growth inhibition ([2]; at 50.0 µM)	growth inhibition [3, 7]	growth inhibition [3, 8]	growth inhibition ([3]; at 50.0 µM)	growth inhibition [4, 7] [%]	growth inhibition [4, 8]	growth inhibition ([4]; at 50.0 µM)	growth inhibition [5, 7]	growth inhibition [5, 8]	growth inhibition ([5]; at 50.0 µM)	growth inhibition [6, 7]	growth inhibition [6, 8]	growth inhibition ([6]; at 50.0 µM)
CC(=O)n1c(=S)n(C(C)=O)c2ccccc21	2%	83% (active)	51.5%	-16%	89% (active)	54.4%	-24%	76% (active)	40.2%	10	39%	67.8%	-23%	76% (active)	71.1% (active)	-13%	94% (active)	30.1%
Nc1ccccc1/C=C1/Sc2cc[nH]c2C1=O	2%	5%	4.9%	1%	-1%	5.55%	-2%	-5%	-15.8%	-1	-3%	3.1%	15%	40%	83.8% (active)	3%	10%	-9.8%
CSc1nc(SC)c2cn(Cc3ccccc3)nc2n1	-2%	94% (active)	55.5%	-3%	95% (active)	52.1%	-5%	97% (active)	80.7% (active)	-8	85% (active)	26.2%	4%	92% (active)	42.8%	-2%	95% (active)	63.8%
COC(=O)C(CBr)CBr	25%	100% (active)	-20.9%	34%	99% (active)	9.55%	22%	98% (active)	-5.25%	21	99% (active)	10.7%	47%	100% (active)	5.8%	39%	99% (active)	-14.7%
O=C1C(=O)c2ccccc2C(O)=C1Sc1ccccc1	23%	92% (active)	95.2% (active)	20%	89% (active)	92.4% (active)	44%	95% (active)	95% (active)	41	88% (active)	79.3% (active)	15%	94% (active)	93.7% (active)	34%	93% (active)	95.5% (active)
CCN(CC)CCN(C)c1ccc(CO)c2c1C(=O)c1ccccc1S2=O (stereo not given)	5%	74% (active)	95.8% (active)	-3%	28%	60.9%	-5%	78% (active)	96.3% (active)	2	23%	33.5%	2%	9%	82.4% (active)	-1%	73% (active)	97.9% (active)
Oc1ccc(C2SC(c3ccc(O)cc3)SC(c3ccc(O)cc3)S2)cc1 (stereo not given)	14%	98% (active)	97.6% (active)	-1%	96% (active)	99.3% (active)	-23%	99% (active)	99% (active)	23	98% (active)	98.4% (active)	30%	99% (active)	98.1% (active)	35%	99% (active)	98.8% (active)
O=C1c2cccc3cc([N+](=O)[O-])cc(c23)C(=O)N1O	34%	56%	82.7% (active)	15%	32%	91.3% (active)	13%	37%	81.2% (active)	20	35%	32.4%	18%	64%	70.5% (active)	31%	71% (active)	80.7% (active)
C1=C(c2ccccc2)[P+](c2ccccc2)(c2ccccc2)C=C(c2ccccc2)[P+]1(c1ccccc1)c1ccccc1	87% (active)	98% (active)	99.3% (active)	89% (active)	99% (active)	99.7% (active)	89% (active)	99% (active)	99.2% (active)	44	98% (active)	98.2% (active)	83% (active)	99% (active)	99.2% (active)	83% (active)	99% (active)	99.2% (active)
CCCCCN=C(C)C(C)=NCCCCC	-15%	70% (active)	93.3% (active)	3%	92% (active)	74.3% (active)	9%	50%	31.4%	-50	63%	83.7% (active)	-12%	86% (active)	96.8% (active)	-9%	94% (active)	95% (active)
NC(=S)SCCC(=O)O	-2%	4%	-31.1%	-6%	-21%	-41.5%	-10%	-14%	-3.95%	-3	-4%	40.1%	-11%	-19%	-21.9%	-16%	-4%	2.85%
Oc1ccc(-c2ccccc2)cc1O	23%	99% (active)	76.1% (active)	13%	100% (active)	82% (active)	12%	99% (active)	89% (active)	-3	99% (active)	1.55%	-6%	99% (active)	46.5%	27%	99% (active)	81.4% (active)
Cc1cc(Cl)cc2c1OCN(C)C2	0%	93% (active)	99% (active)	1%	96% (active)	99.2% (active)	1%	97% (active)	98.8% (active)	-6	96% (active)	99.3% (active)	-5%	94% (active)	99% (active)	0%	94% (active)	99.5% (active)
Cc1c(C)c(NC(=O)/C=C/C(=O)O)c(C)c(C)c1NC(=O)/C=C\C(=O)O	-14%	14%	61.7%	-6%	37%	88.8% (active)	-13%	11%	89.9% (active)	7	11%	42.2%	-4%	35%	86.3% (active)	-31%	58%	59.6%
Oc1ccc(C(c2ccccc2)(c2ccccc2)c2ccccc2)cc1O	-8%	99% (active)	98.2% (active)	-2%	100% (active)	98.7% (active)	-4%	99% (active)	98.3% (active)	0	97% (active)	97.4% (active)	-4%	99% (active)	98% (active)	0%	99% (active)	98% (active)
CCN1/C(=C/C=C/C=C\C=C\c2sc3ccc4ccccc4c3[n+]2CC)Sc2ccc3ccccc3c21	28%	68%	49.2%	21%	80% (active)	46.8%	25%	75% (active)	47.6%	48	65%	54%	34%	65%	30.4%	25%	73% (active)	40.6%
c1ccc2c(c1)nc1cc(NC3CCCCC3)c(=NC3CCCCC3)cc-1n2C1CCCCC1	8%	4%	44.5%	0%	5%	37.6%	-7%	2%	42.8%	-1	-13%	23.3%	-3%	16%	39.8%	0%	-49%	16.6%
COc1cc(C2OC(=O)c3ccccc3S2)ccc1O (stereo not given)	8%	92% (active)	98.7% (active)	12%	98% (active)	98.6% (active)	-4%	74% (active)	71.6% (active)	7	76% (active)	96% (active)	5%	84% (active)	95.5% (active)	13%	98% (active)	99.5% (active)
CN(C)c1cc(N(C)C)c2cc(-c3ccccc3)sc2n1	11%	98% (active)	75.7% (active)	3%	99% (active)	17.2%	5%	95% (active)	94.6% (active)	-11	82% (active)	7.65%	-5%	93% (active)	64%	1%	94% (active)	63%
O=C(CCN1CCCCC1)N1CCc2c([nH]c3ccccc23)C1c1cccnc1 (stereo not given)	-8%	8%	13.1%	1%	16%	1.2%	0%	-8%	-5.35%	5	22%	-6.8%	4%	46%	-0.3%	2%	-4%	-14.4%
